BCR signal inh = qHTS Assay to Find Inhibitors of Chronic Active B-Cell Receptor Signaling. ABC-DLBCL IkBa-CBG/CBR reporter, luminescence ratio, 4 h. Potency, µM (top dose mostly 46.1 µM), most hits filed as inhibitors. 340,000 compounds, 0.05% hits. AID 493014, 2011; active means well fitted inhibition curve with a large enough effect in the signal ratio, with a control signal flat, not every such curve was filed as active; inconclusive means small, poorly fitted or top-dose-only effect, or effect the other way, or a change in a side signal; the % refers to the signal ratio
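TMD8 human ABC-DLBCL cells with doxycycline-inducible IκBα–green luciferase fusion and unfused red luciferase, in 0.5% FBS medium; compounds up to 46 uM, 4 h at 37C. Green/red luminescence ratio, filter-overlap corrected, fitted to concentration-response curves.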
Apoferritin bind = qHTS Assay for Identification of Novel General Anesthetics; apoferritin/1-aminoanthracene competitive binding, fluorescence; Potency, µM (doses to about 77.5 µM), hits mostly inhibitors; 350,000 compounds, 0.074% hits; AID 485281, 2010; further: nearly all actives have a fitted effect of over 20% in size
Target sequence (P02791 2-175 limits assumed): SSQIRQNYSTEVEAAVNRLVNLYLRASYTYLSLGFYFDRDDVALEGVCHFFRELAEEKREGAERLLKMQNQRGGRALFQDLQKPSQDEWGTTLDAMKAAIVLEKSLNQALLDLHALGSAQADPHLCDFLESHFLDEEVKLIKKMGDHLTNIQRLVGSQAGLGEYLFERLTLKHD
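Read-out: endpoint 1-AMA fluorescence, excitation 380 nm and emission 535 nm, after compounds sit 10 min at room temperature with 10 uM horse-spleen apoferritin in 50% saturated 1-AMA/PBS. Values come from four-parameter Hill fits.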
GRP78 ERSR act = qHTS for Inducers of the Endoplasmic Reticulum Stress Response (ERSR) in Human Glioma: qHTS | U87-MG GRP78 promoter luciferase reporter, 16 h | Potency, µM, usual class: activators | 420,000 compounds, 0.02% hits | AID 602332, 2012; further: series mostly up to about 76 µM; nearly all actives have a fitted effect of over 35% in size
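Stably transfected U87-MG glioma cells carrying a GRP78-based luciferase sensor; 16 h compound incubation. Luminescence end-point read 10 min after Bright-Glo addition at room temperature.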
12-LOX inh = Primary qHTS assay for inhibitors of human arachidonate 12S-lipoxygenase (ALOX12): Round 2 | Polyunsaturated fatty acid lipoxygenase ALOX12 (Homo sapiens), P18054 | Potency, µM (highest dose often 108 µM), most hits filed as inhibitors | purified 12hLO, xylenol orange hydroperoxide absorbance | 580,000 compounds, 1.1% hits
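Purified human 12hLO at 150 nM in 25 mM Hepes, 0.01% Triton X-100, pH 7.0, preincubated 15 min at room temperature with compound. Reaction started with 40 uM arachidonic acid, 30 min at room temperature. Hydroperoxide measured by Fe-xylenol orange, 573/405 nm absorbance ratio.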
Hits are given with their value; . = inactive; ? = inconclusive; / = no result shown; ! = not active in a repeat. A selection: hits, their analogues and other compounds. The true share with any hit is near 1.1%. Unless noted, the call rests on the fitted dose curve; in most records, active means well fitted curve in the direction sought with a large enough effect; inconclusive means small, poorly fitted or top-dose-only effect, or another doubt; inactive means no such curve, though single readings can be large; an effect the other way counts as inactive or inconclusive.

SMILES	BCR signal inh	Apoferritin bind	GRP78 ERSR act	12-LOX inh
C[n+]1c(/C=C/c2ccc(O)cc2)ccc2ccccc21	.	.	.	35µM
Cc1cc2nn(-c3ccc(F)cc3)nc2cc1N	?	.	.	.
C=CCOc1ccc(/C=C(\C#N)C(=O)Nc2ccccn2)cc1OC	?	.	.	10µM
CSc1nnc(C)c(/C=C/Nc2ccc(F)cc2F)n1	.	.	.	35µM
CC(=O)C1=C(O)C(=O)N(c2nccs2)C1c1ccccc1 (configuration not stated)	.	.	.	8.91µM
CCCCCC[N+](C)(C)CCSSCC[N+](C)(C)CCCCCC	?	.	.	.
COc1cc(/C=C(/C#N)c2ccccn2)ccc1OCc1cccc(C(F)(F)F)c1	/	/	/	6.31µM
CC(=O)N1CCN(C(=S)c2ccc(N(C)C)cc2)CC1	.	.	.	?
CN1CCN(c2ccc(NC(=S)NC(=O)c3cccc4ccccc34)cc2)CC1	.	.	.	28µM
COc1ccc(N2Cc3c(NCC4CCCCCC4)ncnc3N(C)CC2=O)cc1	/	/	/	.
O=[N+]([O-])c1ccc(/C=N/Nc2ccc(S(=O)(=O)Nc3cccc(Cl)c3)cc2[N+](=O)[O-])cc1	/	/	/	.
O=C(NC1CCCCCC1)c1nc(Cc2c[nH]c3ccccc23)no1	/	/	/	.
Cc1cc(S(=O)(=O)Nc2cccc(C(F)(F)F)c2)sc1C(=O)O	/	/	/	.
CC1CN(CCS(=O)c2ccccc2)CC(C)O1 (configuration not stated)	/	/	/	.
NNc1cccc(S(=O)(=O)c2cccc(NN)c2)c1	/	/	/	11µM
CCCn1c(C)cnc1CC1CCCN(C(=O)c2ccncc2)C1 (configuration not stated)	/	/	/	.
CN(C)C(=O)c1nc(-c2ccc(F)cc2)c2cnccn12	/	/	/	.
Cc1cc(=S)n2cn[nH]c2n1	/	/	/	0.447µM
Cc1ccc(/C=C/C(=O)OC(C)C(=O)c2ccc(C)c(C)c2)o1 (configuration not stated)	/	/	/	6.3µM
O=C(c1cccc(OC2CN(Cc3cccc(F)c3)C2)c1)N1CCOCC1	/	/	/	.
CO/C([O-])=N/c1c[n+](-c2ccc(Cl)cc2)no1	.	.	.	25µM
CN(C)CCCN(C(=O)COc1ccc(Cl)cc1)c1nc2c(F)cccc2s1	.	.	.	40µM!
CC(NC(=O)c1ccc2c(c1)NC(=O)CS2)c1ccc2c(c1)OCO2 (configuration not stated)	/	/	/	14.1µM
COc1cc(CNC(C)Cn2nc(C)cc2C)ccc1OCCN1CCCC1 (configuration not stated)	/	/	/	.
COc1cccc(CNC(=O)c2nc(-c3ccccc3)oc2C)c1	/	/	/	.
SMILES	BCR signal inh	Apoferritin bind	GRP78 ERSR act	12-LOX inh
Cc1oc2c(O)c(O)ccc2c(=O)c1-c1ccc(Cl)cc1	?	.	.	5.6µM
CC(C)(C)C(=O)/C=c1/[nH]c(=O)/c(=C/c2ccccc2F)s1	/	/	/	.
S=C(Nc1ccc(Cl)cc1)NC1CCCCC1	?	.	.	.
COc1cccc2c(Nc3cccc(O)c3)cc(C)nc12	/	/	/	.
Cc1c(Cl)cccc1NC(=S)NCCc1ccc(Cl)cc1	.	.	.	25µM
NS(=O)(=O)c1ccc(NCc2c(F)cccc2Cl)cc1	.	?	.	.
COc1ccccc1N1CCN([C@@H]2[C@H](O)[C@H](CO)O[C@@H]2CN(C)C)CC1	/	/	/	.
CCCCCn1c(=O)c2ccccc2n2c(=S)[nH]nc12	.	.	.	45µM
COc1ccc(-c2coc(CCC(=O)N3CCN(c4cc(C)ccc4C)CC3)n2)cc1	.	/	.	20µM
O=C(O)/C(=C\c1c(C(=O)O)[nH]c2cc(Cl)cc(Cl)c12)c1ccccc1	.	/	.	35µM
Clc1ccccc1OCCCn1ccnc1	.	?	.	0.35µM
CN1C[C@@H](NC(=O)Nc2ccccc2)C[C@H]1c1nc(-c2ccccc2)no1	/	/	/	28µM
Cc1ccc(-c2cc(-c3ccc(F)cc3)c(C#N)c(N)n2)o1	?	.	.	7.1µM
Cc1csc(CNc2ncnc3ccc(-c4ccc5c(c4)OCCO5)cc23)c1	?	/	.	8.9µM
CCOC(=O)c1sc(N/N=C/c2ccccc2)nc1C	.	.	.	?
O=C1C=C(NCc2ccc(Cl)cc2)CC(c2ccco2)C1 (configuration not stated)	.	.	.	.
